# Assay outcomes as filed in PubChem BioAssay.
# Tb PGK inh = qHTS Assay to Find Inhibitors of Phosphoglycerate Kinase. Phosphoglycerate kinase, glycosomal (Trypanosoma brucei brucei), P07378. PGK/GAPDH coupled, Kinase-Glo luminescence, 60 min. Potency, µM (top dose mostly 57.5 µM), without a hit: at the highest dose activity change, negative = inhibition, hits mostly inhibitors. 380,000 tested, 0.043% active. AID 602233, 2012; further: potency means the concentration at half of the fitted maximal effect; nearly all actives have a fitted effect of over 60% in size
#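 Recombinant glycosomal PGK reaction used 1,3-bisphosphoglycerate generated in-well by GAPDH (100nM final) in 100mM TEA pH 7.6, 5mM MgCl2, 0.01% Tween-20. After 60 minutes at room temperature, ATP was read by Kinase-Glo Plus luminescence end-point.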
# PI4K2A inh = qHTS for small molecular inhibitors of PI4K2A; purified PI4K2A, ADP-Glo luminescence, 1 h; active compounds read low; activity change, negative = inhibition, % at 76.9 µM; 420,000 tested, 0.13% active; AID 1346378, 2018; in the data active means activity change below about -50%; inconclusive means mostly about -30% to -49%;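 further: -100% = wells without enzyme as full effect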
# Target sequence (Q9BTU6 whole entry, looked up): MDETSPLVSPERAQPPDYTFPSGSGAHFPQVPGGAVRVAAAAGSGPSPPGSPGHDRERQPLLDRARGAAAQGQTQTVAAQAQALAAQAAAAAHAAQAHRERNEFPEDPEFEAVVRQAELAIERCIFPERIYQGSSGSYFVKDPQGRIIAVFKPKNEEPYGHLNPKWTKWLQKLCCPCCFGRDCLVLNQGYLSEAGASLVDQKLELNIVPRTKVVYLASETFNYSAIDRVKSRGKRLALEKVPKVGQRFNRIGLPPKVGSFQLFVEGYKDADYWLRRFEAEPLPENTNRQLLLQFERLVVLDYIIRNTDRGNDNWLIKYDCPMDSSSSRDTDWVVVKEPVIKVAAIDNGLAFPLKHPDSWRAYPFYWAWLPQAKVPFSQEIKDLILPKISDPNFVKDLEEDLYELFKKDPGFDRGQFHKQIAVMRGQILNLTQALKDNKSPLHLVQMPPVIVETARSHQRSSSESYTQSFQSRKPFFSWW
#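 In this quantitative HTS, ADP production by PI4K2A was quantified luminescently after 1 h at ambient temperature; 100 microM adenosine served as plate-quality control.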
# USP1 inh = Inhibitors of USP1/UAF1: Primary Screen; 390,000 tested, 0.23% active; AID 743255, 2014; Potency, µM (titrated, usually from 57.1 µM), for inactives: at the highest dose activity change, negative = inhibition, hits mostly inhibitors; recombinant USP1/UAF1, Ub-Rhodamine cleavage fluorescence; further: potency means the concentration at half of the fitted maximal effect; nearly all actives have a fitted effect of over 60% in size
#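 High-throughput fluorogenic screen: 1nM USP1/UAF1 complex, Ub-Rho substrate 150nM final, 50mM HEPES pH 7.8 with 0.5mM EDTA, 0.1 mg/ml BSA, 1mM TCEP and 0.01% Tween-20.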
# GLS inhibitor = qHTS for Inhibitors of Glutaminase (GLS). GLS enzymatic activity, qHTS titration. 410,000 tested, 0.21% active. Potency, µM (top dose mostly 45.5 µM), for inactives: at the highest dose activity change, negative = inhibition, most hits filed as inhibitors. AID 624170, 2012; further: potency means the concentration at half of the fitted maximal effect
#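 hKGA in 45 mM KH2PO4 pH 8.2, 0.02% Tween-20 with pin-transferred compounds; 1 mM L-glutamine (stock) plus glutamate oxidase/HRP/Amplex Red coupling added. Fluorescence read initially and after 30 min at RT.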
# An asterisk follows results filed as active; i = inactive; ? = inconclusive; . = not tested or not shown; ! = a repeat was not active; [ ] = remark or other dose. Most compounds without a hit are left out; they make up all but 0.53% or so of the library. Unless noted, the call rests on the fitted dose curve; in most records, active means well fitted curve in the direction sought with a large enough effect; inconclusive means small, poorly fitted or top-dose-only effect, or another doubt; inactive means no such curve, though single readings can be large; an effect the other way counts as inactive or inconclusive. Unless noted, on the % scale 0 is the no-effect control and ±100 the full control effect.
SMILES,Tb PGK inh,PI4K2A inh,USP1 inh,GLS inhibitor
Cc1occc1C(=O)N/N=C/c1ccc(N(C)C)cc1,25.1µM*,-86.6*,-22.2%,-4.6%
CCOC(=O)Nc1ccc(NCc2ccc(F)cc2)nc1N,-1.6%,?,22.4µM*,1.9%
CCOc1cc(N2C(=O)CC3CS(=O)(=O)CC32)c(OCC)cc1NC(=O)c1ccccc1 (stereo unspecified),-1.4%,5.6,2.0%,22.4µM*
Cc1ccc(O)c(NC(=S)NC(=O)CC(C)C)c1,-9.8%,-3.5,-5.6%,32.1%
OCC1(O)OC[C@@H](O)[C@H](O)[C@@H]1O (stereo partly specified),.,.,.,-6.0%
O=C1CCCC2=C1C(c1ccc(O)c(O)c1)Nc1ccc3ccccc3c12 (stereo unspecified),1.7%,2.2,-13.5%,?
CC1(C)S[C@@H]2[C@H](NC(=O)C(C(=O)O)c3ccccc3)C(=O)N2[C@H]1C(=O)O (stereo partly specified),-7.6%,3.5,-32.1%,-26.8%
O=C1c2ccccc2C(=O)c2[nH]c(=O)[nH]c21,i,-22.3,28.2µM*,5.0%
CCOC(=O)CC(NS(=O)(=O)c1ccc(OC)c(OC)c1)c1cccc([N+](=O)[O-])c1 (stereo unspecified),-5.2%,2.5,-13.8%,2.3%
CN=C1C=CC(=C(c2ccc(N(C)C)cc2)c2ccc(N(C)C)cc2)C=C1,.,.,.,-8.3%
O=C(c1ccccc1)c1ccc(O)c(O)c1O,?,-2.1,-1.8%,10µM*
c1ccc2[nH]c(-c3cscn3)nc2c1,i,0.2,-5.3%,-0.7%
O=C(O)CC1CC(c2ccccc2)=NO1 (stereo unspecified),.,-4.3,.,.
COc1ccccc1Nc1c2c(nc3ccc(NC(=O)c4ccc(N(C)C)cc4)cc13)CCCC2,i,1.0,-24.4%,7.8%
COc1ccc(-c2nc3c(C#N)c[nH]n3c2NC2CCCC2)c(OC)c1,0.3%,0.9,?,12.6µM*
COc1cc2c(C#N)c(N3CCCC3)nc(N)c2c(N)n1,?,-55.4*!,7.94µM*,11.2%
N[C@@H](CCC(=O)N[C@@H](CS)C(=O)NCC(=O)O)C(=O)O,.,i,.,.
CN(CC(=O)N1CCOCC1)Cc1c(Cl)cccc1NC(=O)c1ccccc1,.,.,.,-2.0%
CN(C)c1ccc(NC(N)=S)cc1,8.2%,-1.6,5.5%,14.1µM*
O=C(O)c1ccc(/C=N\Nc2ccccn2)cc1,-28.0%,-61.9*,0.5%,?
CSc1nc(N(C)CCO)c2sc3nc(-c4ccco4)c4c(c3c2n1)CCC4,?,?,?,12.6µM*
CCCOc1cc2c(C#N)c(N3CCCC3)nc(N)c2c(N)n1,-8.2%,-13.4,28.2µM*,1.9%
Nc1ccc(N)c(C(=O)O)c1,?,-66.0*,20µM*,5.62µM*
CN[C@H](C)CCC=C(C)C,.,.,.,-1.9%
CC1=NN(c2cccc(C(=O)O)c2)C(=O)/C1=C\C=C\c1ccco1,3.98µM*,?,?,92.3%
SMILES,Tb PGK inh,PI4K2A inh,USP1 inh,GLS inhibitor
CC1OC(CC(=O)O)CC2=C1C(=O)c1c(O)cccc1C2=O (stereo unspecified),-7.6%,-59.3*,11.2µM*,?
Cc1ccc2c(c1)C(N1CCCC1=O)CC(c1ccco1)N2 (stereo unspecified),?,-61.6*,-23.3%,?
CC(C)NCCCC1(C(N)=O)c2ccccc2-c2ccccc21,.,-0.9,.,.
Cc1ccc(/C=C/c2nc3ccccc3[nH]2)cc1,?,-66.5*,-32.7%,4.2%
CC1(C)CCC2=C(O1)c1ccccc1C(=O)C2=O,.,-51.7*,.,.
O=C1/C(=C\c2cccs2)CCC/C1=C/c1cccs1,.,.,.,-1.5%
O=C(CC1SC(=O)N(c2ccccc2)C1=O)Nc1cccc2ccccc12 (stereo unspecified),-0.7%,8.7,-17.5%,10µM*
O=C(COC(=O)/C=C/c1ccco1)Nc1ncc(C(F)(F)F)cc1Cl,12.6µM*,-2.8,-0.2%,-2.3%
N#C/C(=C\N1CCN(Cc2ccc3c(c2)OCO3)CC1)c1nc2ccccc2s1,-2.3%,2.8,31.6µM*,-1.9%
ClC(Cl)(c1nnnn1-c1ccccc1)c1nnnn1-c1ccccc1,-5.2%,?,?,10µM*
Nc1nnc2c(n1)CCCC2,-1.3%,-16.4,15.8µM*,-0.2%
CCCCCCC(=O)O[C@@H]1CC[C@H]2[C@@H]3CCc4cc(O)ccc4[C@H]3CC[C@]12C,.,.,.,-3.5%
COc1cc(C=C2CCC/C(=C\c3ccc(O)c(OC)c3)C2=O)ccc1O,.,1.6,.,.
CN1C[C@H]2c3ccccc3Oc3ccc(Cl)cc3[C@@H]2C1,.,-4.0,.,7.4%
O=C(O)c1ccc(OCCN2CCCCC2)cc1,.,-1.7,.,.
CCCn1c(SCC(=O)c2cc(C)n(C3CC3)c2C)n[nH]c1=O,i,-3.6,-15.9%,1.2%
CCN1CCN(C(=O)N[C@H](C(=O)N[C@@H]2C(=O)N3[C@@H](C(=O)O)C(C)(C)S[C@@H]23)c2ccccc2)C(=O)C1=O,.,.,.,25.1µM*
CC(C)Oc1ccc(-c2nc3c(C#N)c[nH]n3c2NC2CCCCC2)cc1,-3.1%,0.7,?,?
CC(=O)c1c(C)[nH]c(C(=O)Nc2ccc(Cl)c(S(=O)(=O)N(C)C)c2)c1C,-9.7%,1.0,-17.1%,-0.4%
CC(=O)c1cccc(NC(=O)c2ccc(OC3CSC3)cc2)c1,1.3%,5.0,-19.6%,3.2%
COc1ccccc1N1CCN(c2nc(N)c(C#N)c(CC#N)c2C#N)CC1,-5.8%,5.4,-0.4%,21.5%
CCOC(=O)c1cc(-c2ccccc2)n(-c2cccc(C(=O)Nc3ccc(OC)cc3)c2)c1C,8.1%,-2.3,-28.1%,-0.1%
COc1ccc(/C=C\c2nc(=O)c3ccccc3o2)cc1,i,8.2,-10.8%,0.3%
CCOc1c(N2CCOCC2)cnn(C)c1=O,.,-1.3,.,.
